High-throughput results: PubChem BioAssay, National Center for Advancing Translational Sciences (NCATS)
The list is not random: actives were taken first. Their share in the collection is about 19%.
TDP1 cell noCPT: qHTS for Inhibitors of human tyrosyl-DNA phosphodiesterase 1 (TDP1): qHTS in cells in absence of CPT | Potency, µM (series often up to 46.2 µM), without a hit: at the top dose activity change, negative = growth inhibition, most hits filed as inhibitors | DT40 Tdp1-/- hTDP1 cells, no CPT, ATP luminescence, 48 h | actives 15% (n = 420,000); also: potency is read from the fitted curve at half-maximal effect; nearly all actives have a fitted effect of over 55% in size
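Stably hTDP1-transfected Tdp1-null chicken DT40 cells were treated with library compounds minus camptothecin and grown for at least 48 hr at 37 °C, after which cellular ATP was quantified by luminescence.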
TDP1 cell CPT: DT40-hTDP1 cell growth loss with CPT. chicken DT40 Tdp1-/-;hTDP1 cells + 20 nM CPT, ATP luminescence, 48 h. Potency, µM (doses to about 46.2 µM), without a hit: top-dose activity change, negative = growth inhibition, actives largely listed as inhibitors. actives 12% (n = 420,000). AID 686979; also: potency is read from the fitted curve at half-maximal effect; nearly all actives have a fitted effect of over 55% in size
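Chicken DT40 Tdp1-/- cells stably complemented with human TDP1 were seeded at 400 cells/well in medium containing 20 nM camptothecin, exposed to pin-transferred compounds, and grown at 37 °C for at least 48 hr. Viability was read as ATP luminescence.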
HT1080NT lethal: kills 2HG-producing HT-1080-NT fibrosarcoma cells; HT-1080-NT fibrosarcoma viability, CellTiter-Glo ATP luminescence, 48 h; Potency, µM (series often up to 46.1 µM), for the others: at the top dose activity, negative = less viability, usual class: cytotoxic; actives 1.6% (n = 360,000); AID 686970;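 also: NT is the 2HG producing partner of a matched IDH1 knockdown line; potency is read from the fitted curve at half-maximal effect; 0% = DMSO-treated cells and -100% = media-only wells without cells; nearly all actives have a fitted effect of over 55% in size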
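Read-out is CellTiter-Glo luminescence after 10 minutes at room temperature, following 48 hours' compound treatment of HT-1080-NT cells (750 cells/well, RPMI, 5% FBS, 37 degrees C).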
HT1080 IDH1KD tx: HT-1080 IDH1 knockdown cell toxicity (counter line); Potency, µM (top dose mostly 46.1 µM), for inactives: at the top dose activity, negative = toxicity, hits mostly cytotoxic; HT-1080 IDH1 knockdown viability, ATP luminescence, 48 h; actives 2% (n = 360,000); AID 686971;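 also: potency is read from the fitted curve at half-maximal effect; 0% = DMSO wells and -100% = cell-free medium wells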
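CellTiter-Glo luminescence after 48 h compound exposure at 37 degrees C of IDH1-knockdown HT-1080 cells in 5% FBS RPMI. %Activity scaled between DMSO wells and cell-free media wells, with curves fitted and assigned curve classes.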
IL-1B inflam inh: inhibitors of inflammasome signaling (IL-1 beta secretion) | THP-1 LPS/ATP IL-1B secretion, AlphaLISA, 16 h; active compounds read low | activity change, % at 57.5 µM | actives 4.7% (n = 360,000) | AID 743279; in the data active = activity change below about -50%; inconclusive = mostly about -30% to -49%
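THP-1 cells pretreated 1 hr with compounds (up to 57.5 uM final), then stimulated with LPS (250 ng/mL final) plus ATP (1.25 mM final); secreted IL-1B measured by AlphaLISA after 16 hr, decreased signal indicating inhibition.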
The depositor's hits bear a star. Unless noted, calls follow the shape of the dose curve; as a rule, active = well fitted curve in the direction sought with a large enough effect; inconclusive = small, poorly fitted or top-dose-only effect, or another doubt; inactive = no such curve, though single readings can be large; an effect the other way counts as inactive or inconclusive. Unless noted, % is scaled to controls: 0 for no effect and ±100 for the full control effect.

For CCOC(=O)c1cnc(-n2nc(C)cc2C)nc1NC(C)c1ccccc1 (stereo not given) the results were TDP1 cell noCPT 4.61µM*, TDP1 cell CPT 4.61µM*, HT1080NT lethal 2.3%, HT1080 IDH1KD tx 1.0% and IL-1B inflam inh -8.6.
`CCOc1ccccc1N=Nc1c(C)[nH]n(C(N)=S)c1=O` gave TDP1 cell noCPT 14.6µM*, TDP1 cell CPT inconclusive, HT1080NT lethal 16.4%, HT1080 IDH1KD tx 12.5% and IL-1B inflam inh 11.9.
Screening CN(C)CCCN(C(=O)c1ccc(S(=O)(=O)N2CCc3ccccc32)cc1)c1nc2c(Cl)cccc2s1 returned TDP1 cell noCPT inconclusive, TDP1 cell CPT inconclusive, HT1080NT lethal inconclusive, HT1080 IDH1KD tx inconclusive and IL-1B inflam inh -82.8*.
O=C(CSc1nnnn1C1CCCCC1)Nc1cccc(NC(=O)c2ccco2)c1 was read as TDP1 cell noCPT 4.11µM*, TDP1 cell CPT 5.8µM*, HT1080NT lethal -19.4%, HT1080 IDH1KD tx inconclusive and IL-1B inflam inh -22.6.
Screening CCOc1ccc(S(=O)(=O)NCCCN2CCCC2=O)cc1 returned TDP1 cell noCPT -7.1%, TDP1 cell CPT 6.9%, HT1080NT lethal -3.8%, HT1080 IDH1KD tx 0.4% and IL-1B inflam inh 11.3.
For CC(=O)Nc1ccc(CN2C(=O)C(C)(C)ON=C2c2ccc(C(F)(F)F)cc2)cc1 the results were TDP1 cell noCPT -11.2%, TDP1 cell CPT -0.7%, HT1080NT lethal 23.1%, HT1080 IDH1KD tx 7.7% and IL-1B inflam inh -22.9.
Cc1csc2nc(O)c(C(=O)NCc3ccc4c(c3)OCO4)c(=O)n12 was read as TDP1 cell noCPT 23.1µM*, TDP1 cell CPT inconclusive, HT1080NT lethal -11.5%, HT1080 IDH1KD tx -5.1% and IL-1B inflam inh 0.0.
Screening CCOC(=O)CN1C(=O)NC2(CCCc3ccccc32)C1=O (stereo not given) returned TDP1 cell noCPT 2.4%, TDP1 cell CPT 5.4%, HT1080NT lethal 0.0%, HT1080 IDH1KD tx -0.1% and IL-1B inflam inh 17.9.
Screening CCN1C[C@@H]2[C@@H]3C(=O)N(C)C(=O)[C@@H]3[C@](Cc3ccccc3)(C(=O)OC)N2C1=NC1CCCCC1 returned TDP1 cell noCPT 20.6µM*, TDP1 cell CPT inconclusive, HT1080NT lethal -6.1%, HT1080 IDH1KD tx -1.4% and IL-1B inflam inh 11.8.
`Cc1cccn2c(=O)c(C(=O)NC3CCCCC3C)c(O)nc12` (stereo not given) gave TDP1 cell noCPT 14.6µM*, TDP1 cell CPT inconclusive, HT1080NT lethal -16.0%, HT1080 IDH1KD tx inconclusive and IL-1B inflam inh 30.6.
CC1(C)S[C@@H]2C(C(=O)OCc3ccccc3)NC(=O)N2C1C(=O)OCc1ccccc1 (stereo not given in full) was read as TDP1 cell noCPT -16.8%, TDP1 cell CPT -15.6%, HT1080NT lethal 2.7%, HT1080 IDH1KD tx 10.2% and IL-1B inflam inh 15.6.
COc1cccc(Cn2cccc(NC(=O)Nc3ccc(C#N)cc3)c2=O)c1 was read as TDP1 cell noCPT 8.2µM*, TDP1 cell CPT 18.4µM*, HT1080NT lethal -24.6%, HT1080 IDH1KD tx -10.6% and IL-1B inflam inh -3.7.
For COc1cccc(NC(=S)/C(=C(\[O-])c2ccc([N+](=O)[O-])cc2)[n+]2ccccc2)c1 the results were TDP1 cell noCPT inconclusive, TDP1 cell CPT inconclusive, HT1080NT lethal 9.5%, HT1080 IDH1KD tx 3.5% and IL-1B inflam inh 31.4.
Nc1nc(-c2ccccc2)c(-c2ccc([N+](=O)[O-])cc2)s1 was read as TDP1 cell noCPT inconclusive, TDP1 cell CPT inconclusive, HT1080NT lethal -2.9%, HT1080 IDH1KD tx 3.3% and IL-1B inflam inh 0.0.
Screening COC(=O)C1=CN(c2ccc3c(c2)OCO3)C(N)=C(C#N)C1c1cccc(F)c1 (stereo not given) returned TDP1 cell noCPT 0.651µM*, TDP1 cell CPT 1.3µM*, HT1080NT lethal 3.66µM*, HT1080 IDH1KD tx 1.84µM* and IL-1B inflam inh 32.8.
For COc1ccc(S(=O)(=O)N(CC(=O)NCC2CCCO2)c2ccccc2)cc1OC (stereo not given) the results were TDP1 cell noCPT -9.6%, TDP1 cell CPT -15.4%, HT1080NT lethal 0.1%, HT1080 IDH1KD tx -2.6% and IL-1B inflam inh 5.7.
COc1ccc(OC)c(NC(=O)CSc2nnc(-c3ccco3)n2-c2ccccc2)c1 was read as TDP1 cell noCPT inconclusive, TDP1 cell CPT 20.6µM*, HT1080NT lethal -2.0%, HT1080 IDH1KD tx -4.7% and IL-1B inflam inh -1.0.
`O=C(CCCN1C(=O)/C(=C\c2cccs2)SC1=S)Nc1ccc(C(=O)O)cc1` gave TDP1 cell noCPT -22.9%, TDP1 cell CPT 2.9%, HT1080NT lethal -19.8%, HT1080 IDH1KD tx -8.3% and IL-1B inflam inh 33.8.
Screening COc1cccc(CNC(=O)Cn2nc(-c3ccc(C)cc3)ccc2=O)c1 returned TDP1 cell noCPT -13.9% and TDP1 cell CPT -27.9%.
Screening CCN(CC)C(=S)NC(=O)c1cc(OC)c(OC)c(OC)c1 returned TDP1 cell noCPT -3.0%, TDP1 cell CPT 0.0%, HT1080NT lethal 23.1µM*, HT1080 IDH1KD tx -11.1% and IL-1B inflam inh -16.5.
`COC(=O)/C=C/c1cc(O)ccc1O` gave TDP1 cell noCPT 1.16µM* and TDP1 cell CPT 0.731µM*.
COc1ccc(C)cc1-n1nnnc1SCn1nnc2ccccc2c1=O was read as TDP1 cell noCPT 16.4µM*, TDP1 cell CPT 16.4µM*, HT1080NT lethal -14.1%, HT1080 IDH1KD tx -22.8% and IL-1B inflam inh -13.8.
`Cc1cccc(C)c1NC(=O)Nc1nc(C(N)c2ccccc2Cl)cs1` (stereo not given) gave TDP1 cell noCPT 16.4µM*, TDP1 cell CPT inconclusive, HT1080NT lethal inconclusive, HT1080 IDH1KD tx inconclusive and IL-1B inflam inh -19.4.
Cc1ccccc1NNC(=O)C(=O)NNc1ccccc1C was read as TDP1 cell noCPT -16.1%, TDP1 cell CPT -1.8%, HT1080NT lethal -6.9%, HT1080 IDH1KD tx 18.4µM* and IL-1B inflam inh 26.6.
`CCOC(=O)C1=C(CSc2nc3ccccc3s2)NC(=O)NC1c1cccc([N+](=O)[O-])c1` (stereo not given) gave TDP1 cell noCPT inconclusive, TDP1 cell CPT 18.4µM*, HT1080NT lethal inconclusive, HT1080 IDH1KD tx inconclusive and IL-1B inflam inh -17.3.
Screening O=C(O)CCC(=O)Nc1ccccc1C(=O)N1CCN(c2ccc(Cl)cc2)CC1 returned TDP1 cell noCPT 4.8%, TDP1 cell CPT 5.0%, HT1080NT lethal 7.7%, HT1080 IDH1KD tx 7.8% and IL-1B inflam inh 17.4.
For O=C(c1ccc(F)cc1)N(Cc1ccccc1)C1CCS(=O)(=O)C1 (stereo not given) the results were TDP1 cell noCPT -20.7%, TDP1 cell CPT -16.7%, HT1080NT lethal -3.9%, HT1080 IDH1KD tx 0.7% and IL-1B inflam inh 22.8.
